# Screening data: PubChem BioAssay, National Center for Advancing Translational Sciences (NCATS)
# Compounds with a hit are over-represented: about 3% of the library has one in this group of screens.
# TexasRed fluor = alters Texas Red total fluorescence, flagging assay interference; actives 0.29% (n = 280,000); Potency, µM (titrated, usually from 106 µM), without a hit: top-dose fluorescence change, negative = quenching; TRb/SRC2 Texas Red total fluorescence interference; active = well fitted curve in either direction with a large enough effect; inconclusive = small, poorly fitted or top-dose-only effect
#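 Human TRβ ligand-binding domain (0.6 uM) and Texas Red SRC2 peptide (20 nM) in Tris buffer with 1 uM T3 and 5% DMSO were incubated with pinned compound for 5 hr at ambient temperature. Total fluorescence was computed as S + 2P (555/632 nm).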
# Tau fluor counter = counter-screen for tau fibril formation inhibitors; tau K18 P301L Alexa594 fluorescence, heparin fibrillization; Potency, µM (titrated, usually from 57.7 µM), for the others: at the highest dose activity change, negative = decrease; actives 0.93% (n = 280,000); AID 1463; note: nearly all actives have a fitted effect of over 55% in size
#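 Human tau K18 P301L (15 uM unlabeled, 0.24 uM Alexa 594-labeled) in 100 mM sodium acetate pH 7 with 20 uM heparin, 6 hr at 37 C. ThT 30 uM added, 1 hr ambient; Alexa 594 FP and total fluorescence read at 555/632 nm.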
# TRb-SRC2 inh = disrupts binding of human TR beta to SRC2; P10828; Potency, µM (highest dose often 106 µM), inactives show top-dose activity change, negative = inhibition, most hits filed as inhibitors; AID 1469; actives 0.065% (n = 280,000); TRbeta-SRC2 peptide binding, fluorescence polarization; receptor liganded with 1 µM T3;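 note: plate controls were bound peptide for no effect and peptide without receptor for full effect; nearly all actives have a fitted effect of over 50% in size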
# Target sequence (P10828 whole entry, looked up): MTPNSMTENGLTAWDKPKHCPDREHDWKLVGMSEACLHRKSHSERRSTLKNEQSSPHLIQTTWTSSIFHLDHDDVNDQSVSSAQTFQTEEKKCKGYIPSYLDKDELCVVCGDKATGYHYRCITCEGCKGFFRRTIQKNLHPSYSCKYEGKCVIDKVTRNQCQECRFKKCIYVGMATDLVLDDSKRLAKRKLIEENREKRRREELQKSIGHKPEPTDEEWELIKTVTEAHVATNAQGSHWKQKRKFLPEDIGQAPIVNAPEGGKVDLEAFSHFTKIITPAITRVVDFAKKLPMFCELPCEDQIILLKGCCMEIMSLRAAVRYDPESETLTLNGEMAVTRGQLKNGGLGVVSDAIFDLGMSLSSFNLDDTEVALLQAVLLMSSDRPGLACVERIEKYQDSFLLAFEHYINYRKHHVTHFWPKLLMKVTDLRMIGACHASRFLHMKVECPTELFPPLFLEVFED
#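 Human TRb ligand-binding domain (0.6 uM) is mixed with 20 nM Texas Red SRC2 peptide and 1 uM T3; after compound addition and 5 hr at ambient temperature, polarization is measured and normalized to unbound and bound controls.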
# Tau fibril ThT = tau fibrillization inhibition (ThT binding); AID 1460; Potency, µM (series often up to 57.4 µM), inactives show top-dose activity, negative = inhibition, usual class: inhibitors; actives 2.1% (n = 270,000); recombinant tau K18 P301L, heparin-induced fibrillization, ThT fluorescence; P10636; note: nearly all actives have a fitted effect of over 55% in size
# Target sequence (P10636 561-689 P618L limits assumed): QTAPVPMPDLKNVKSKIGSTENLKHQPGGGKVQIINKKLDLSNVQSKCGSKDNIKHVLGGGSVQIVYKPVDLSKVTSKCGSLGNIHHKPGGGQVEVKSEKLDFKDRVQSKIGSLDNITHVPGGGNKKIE
#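 Recombinant human tau K18 fragment […] carrying P301L, 15 uM unlabeled plus 0.24 uM Alexa 594-labeled, was fibrillized with 20 uM heparin in 100 mM sodium acetate pH 7 for 6 hr at 37 C; 30 uM ThT fluorescence read after 1 hr.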
# Tau fibril FP = tau fibrillization inhibition (FP); K18 P301L tau heparin fibrillization, Alexa594 FP, 6 h; P10636; AID 1468; actives 0.39% (n = 280,000); Potency, µM (series often up to 57.7 µM), for the others: at the top dose activity, negative = inhibition, actives largely listed as inhibitors; note: nearly all actives have a fitted effect of over 55% in size
#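 Heparin (20 uM) drove fibril formation of recombinant tau K18 P301L, 15 uM unlabeled with 0.24 uM Alexa 594 label, for 6 hr at 37 C in 100 mM sodium acetate pH 7. Fluorescence polarization (555/632 nm) read 1 hr after 30 uM ThT.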
# * marks the source's active call; other numbers are inactive results; ? = inconclusive; · = no result given; [ ] = dose if it differs, or a comment. Unless noted, calls come from the whole dose curve; as a rule, active = well fitted curve in the direction sought with a large enough effect; inconclusive = small, poorly fitted or top-dose-only effect, or another doubt; inactive = no such curve, though single readings can be large; an effect the other way counts as inactive or inconclusive. Unless noted, % is set by controls: 0 for no effect and ±100 for the full control effect; potency is the fitted concentration of half-maximal effect.
SMILES,TexasRed fluor,Tau fluor counter,TRb-SRC2 inh,Tau fibril ThT,Tau fibril FP
Cc1cc(C)cc(NS(=O)(=O)c2ccc3[nH]cc(C(=O)N4CCCCCC4)c(=O)c3c2)c1,-1%,-14%,-2%,0%,-6%
O=C(Nc1cccc(F)c1)c1ccc(-c2ccccc2C(F)(F)F)o1,-1%,?,2%,-18%,?
O=[N+]([O-])c1ccc(N=NNc2ccccc2)cc1,0%,14µM*[quencher],4%,8.9µM*,2%
CC1=C(c2ccc(C)cc2)S(=O)(=O)NC1=NCc1cccc(F)c1,0%,-4%,2%,-8%,-6%
COc1ccc2nc(SCC(=O)Nc3ccc4c(c3)OCCO4)[nH]c2c1,-2%,-28%,-2%,?,3%
COc1cc(/C=N/NC(=O)c2ccc3nc[nH]c3c2)ccc1O,-2%,-19%,-2%,·,-3%
Cc1ccc2cc3cc(C(=O)N4CCN(c5ccccc5)CC4)oc3nc2c1,-7%,-14%,-1%,?,-9%
COc1ccccc1NC(=O)Cc1csc(NC(=S)Nc2ccc(C)cc2)n1,3%,13µM*[quencher],7%,-5%,?
Cc1cc(C)[n+]2[nH]c(N)c(N=Nc3ccccc3)c2n1,-2%,-21%,3%,16µM*,4%
COc1ccnc(CSC(N)=Nc2ccccc2C(F)(F)F)c1,-2%,2%,-4%,3%,14%
CCC(C)Nc1nc(-c2ccc3c(c2)NC(=O)CO3)cs1 (stereo not given),0%,?,8%,?,-4%
COc1ccccc1C1=Nn2c(nnc2-c2ccccc2C)SC1,-2%,·,-7%,·,·
CC1CC(=O)C2=C(C1)Nc1ccccc1N=C2 (stereo not given),1%,2%,-2%,5%,3%
Cc1ccc2scc(N3CCN(c4ccc(F)cc4)CC3)c(=O)c2c1,3%,-22%,7%,8.9µM*,-6%
O=C(CSc1nnnn1C1CCCC1)N1CCN(C(=O)c2ccco2)CC1,-1%,-3%,-4%,-14%,2%
O=S(=O)(c1ccc(C2CCCCC2)cc1)N1CCN(c2cc(Cl)ccc2Cl)CC1,-16%,-4%,-1%,-8%,1%
CC(=O)c1ccc(-c2cccc(C3C4C=CCCC4(C)C(=O)N3Cc3ccccc3)c2)cc1 (stereo not given),-1%,·,-3%,·,·
CCN1CCN(c2csc3ccc(F)cc3c2=O)CC1,2%,-5%,7%,?,4%
CCOC(=O)c1c(CSC(=N)N)n(-c2ccc(Br)cc2)c2cc(Br)c(OC(C)=O)cc12,-4%,?,-6%,16µM*,?
CN1CCc2c(sc3c2C(=O)NC(c2cccs2)N3)C1 (stereo not given),45µM*[fluorescent],-18%,?,13µM*,?
COc1ccc(C2/C=C\CN(C(=O)C3CCCCC3)C(Cc3ccccc3)C(=O)N2Cc2ccc(F)cc2)cc1 (stereo not given),1%,·,-8%,·,·
COc1ccc(C(=O)C(C)Oc2cccc(NC(=O)c3cccc([N+](=O)[O-])c3)c2)cc1 (stereo not given),-1%,3.5µM*[quencher],3%,-11%,-3%
COc1ccc(O)c(C(=O)c2cc(SCC(=O)O)c3nc4sc5c(c4c(=O)n3c2)CCCC5)c1,-9%,-25%,7%,18µM*,-7%
CCC(=O)OC1=C(C(C)=O)N(Cc2ccccc2)S(=O)(=O)c2ccccc21,6%,-17%,-1%,?,-7%
CC(=O)c1c(C)c([N+](=O)[O-])c(C(C)(C)C)c([N+](=O)[O-])c1C,-2%[201 µM],·,10%[201 µM],·,·
SMILES,TexasRed fluor,Tau fluor counter,TRb-SRC2 inh,Tau fibril ThT,Tau fibril FP
Nn1cc(Br)c(=O)[nH]c1=O,-2%,-11%,1%,-9%,-5%
COc1cc(Nc2nc(SCC(=O)c3ccc(Cl)c(Cl)c3)nc3ccccc23)cc(OC)c1,1%,?,6%,2%,14µM*
CC1(C)N([O-])c2cc([N+](=O)[O-])ccc2[N+]1=O,-4%,?,-2%,2µM*,8.9µM*
COCCNC(=O)C1(C(F)(F)F)C/C(=C\Cc2ccccc2)CCCO1 (stereo not given),0%,·,0%,·,·
COc1ccc(-c2cn3cc([N+](=O)[O-])ccc3n2)cc1OC,-8%,-22%,5%,4.5µM*,7%
COc1ccc(NC(=O)c2c(Nc3ccccc3)sc(C(=O)c3ccc(F)cc3)c2N)cc1,-1%,?,-17%,11µM*,3%
COC(=O)c1sc(NC(=O)c2ccc(Cn3cc(Cl)cn3)o2)c(C#N)c1C,-12%,?,-12%,25µM*,?
CC1CC(CC(=O)Nc2nc(-c3ccccc3)cs2)C(=O)O1 (stereo not given),-4%,3%,-6%,6%,3%
CC1(OC(=O)c2cccs2)C(=O)C=C2C=C(c3ccc(C#N)cc3)OC=C2C1=O (stereo not given),-2%,-12%,5%,28µM*,?
Oc1ccc(/C=N/Nc2ccc3ccccc3c2)c(O)c1,1%,20µM*[quencher],-2%,18µM*,?
CN1CCc2c(sc(/N=C/c3cccs3)c2C(N)=O)C1,26%,-12%,-26%,14µM*,?
CC(C)=CCl,0%,·,-2%,·,·
O=C(COc1cccc2cccnc12)N/N=C/c1ccccc1O,-2%,-10%,-1%,?,-7%
COc1ccccc1C(=O)NCCSc1c(C)[nH]c2ccccc12,-1%,16µM*[quencher],3%,?,3%
CC1=C(C)/C(=N\OS(=O)(=O)c2ccccc2)C=CC1=O,-1%,?,4%,13µM*,16µM*
CCN(CC)c1cc(C)c2cc(NC(=O)/C=C/c3ccccc3OC(C)C)ccc2n1,-4%,7.9µM*[quencher],0%,?,?
O=C(Nc1ccc(Br)cc1)N1CCC(CN2CCCC2)CC1,45µM*[quencher],5%,?,1%,-4%
CCc1cccc(C)c1NC(=O)c1cn2c3c(ccc(Cl)c3c1=O)OC(C)C2 (stereo not given),100µM*[quencher],6%,-19%,12%,5%
COc1ccc(NC(=O)CCn2c(-c3ccc(F)cc3)cc(C(C)=O)c2C)c(OC)c1,-4%,-21%,-6%,-11%,3%
Cc1ccc(NC(=O)NC2=NN(c3ccccc3)C(=O)/C2=C2/CCCN2C)cc1,1%,?,6%,?,?
